Sampled rows, rich in hits. Any-hit rate of the full collection: about 8.9%.
KB-3-1 tox = KB-3-1 parental cell cytotoxicity. Potency, µM (top dose mostly 46.1 µM), most hits filed as cytotoxic. AID 1347075. KB-3-1 viability, CellTiter-Glo ATP luminescence, 72 h. 400,000 tested, 1.4% active; also: nearly all actives have a fitted effect of over 60% in size
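Using CellTiter-Glo luminescence, growth of non-resistant KB-3-1 adenocarcinoma cells is assessed 72 h after pin-tool compound addition at 37 °C. Normalized responses across the concentration series yield fitted curves.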
SW480 rereplic = induces DNA re-replication in SW480 colon adenocarcinoma cells | SW480 DNA re-replication, Hoechst DNA content imaging, 48 h | Potency, µM (series often up to 46.1 µM), most hits filed as activators | 340,000 tested, 1.8% active | AID 624297; also: nearly all actives have a fitted effect of over 55% in size
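Hoechst fluorescence of nuclei (405 nm excitation, 500-530 nm emission) measured by plate-scanning imager after 48 hr compound exposure at 37 C; re-replication scored as increased number of nuclei with elevated intensity.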
DRD3 antagonist = blocks the human D3 dopamine receptor | 360,000 tested, 2.5% active | P35462 | D3R cells, DiscoveRx beta-arrestin luminescence, antagonist mode; active compounds read low | AID 652054 | max response, negative = inhibition, %; in the data active = max response below about -50%; inconclusive = no clear call, values can overlap the other calls
Target sequence (P35462 whole entry, looked up): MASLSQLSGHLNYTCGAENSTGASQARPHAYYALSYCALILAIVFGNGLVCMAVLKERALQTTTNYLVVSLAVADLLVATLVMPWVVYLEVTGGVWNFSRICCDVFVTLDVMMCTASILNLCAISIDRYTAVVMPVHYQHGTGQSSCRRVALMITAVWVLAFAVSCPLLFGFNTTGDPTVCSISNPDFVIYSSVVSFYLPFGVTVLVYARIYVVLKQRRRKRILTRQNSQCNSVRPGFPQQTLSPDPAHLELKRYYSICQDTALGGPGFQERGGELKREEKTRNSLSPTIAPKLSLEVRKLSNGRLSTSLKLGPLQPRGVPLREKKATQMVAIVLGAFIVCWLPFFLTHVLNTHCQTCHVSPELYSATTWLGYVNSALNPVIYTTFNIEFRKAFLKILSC
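Cells plated overnight at 1500 cells/well, then exposed to library compounds with dopamine controls for 90 minutes at 37 degrees C. DiscoveRx reagent added for 30–60 minutes at room temperature; luminescence read, quantitative HTS format.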
MCF10A rereplic = inducers of DNA re-replication in MCF 10A breast cells; Potency, µM (top dose mostly 46.1 µM), actives largely listed as activators; AID 624296; MCF 10A DNA re-replication, Hoechst nuclear intensity, 48 h; 350,000 tested, 2.9% active; also: nearly all actives have a fitted effect of over 50% in size
KB-V1 MDR tox = kills drug-selected multidrug resistant KB-V1 cells; KB-V1 MDR cells viability, CellTiter-Glo, 72 h; Potency, µM (top dose mostly 46.1 µM), usual class: cytotoxic; 400,000 tested, 3.4% active; also: nearly all actives have a fitted effect of over 60% in size
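KB-V1, DMEM (no phenol red) + 10% FBS; cpd pin-transferred, titration series; 72 h, 37 degrees C; CellTiter-Glo, luminescence. Data normalized, curve-fit.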
DRD3 agonist = agonists of human D3 dopamine receptor. P35462. D3R DiscoveRx beta-arrestin cells, luminescence, 90 min. max activation, %. 410,000 tested, 0.58% active; in the data active = max activation above about 30%
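Agonist mode: compounds and dopamine controls were applied to plated cells for 90 min at 37 degrees C after an overnight attachment at 1500 cells/well. Luminescent read-out followed 30 - 60 minutes at room temperature with DiscoveRx detection reagent.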
Large screens that a line does not name were inactive; ! = a repeat was not active. Unless noted, calls follow the shape of the dose curve; as a rule, active = well fitted curve in the direction sought with a large enough effect; inconclusive = small, poorly fitted or top-dose-only effect, or another doubt; inactive = no such curve, though single readings can be large; an effect the other way counts as inactive or inconclusive.

CC(=O)Nc1cccc(-c2csc(Nc3cc(C)ccn3)n2)c1	KB-V1 MDR tox 23µM
CC(=O)N1CCc2cc(S(=O)(=O)NC(CC(C)C)C(=O)NCc3ccccc3Cl)ccc21 (stereo not drawn)	KB-3-1 tox inconclusive (no result: SW480 rereplic, DRD3 antagonist, MCF10A rereplic)
CCCC(=O)O[C@]1(C(=O)CCl)[C@H](C)C[C@@H]2[C@H]3CCC4=CC(=O)C=C[C@]4(C)[C@@]3(F)C(=O)C[C@@]21C	none (no result: KB-3-1 tox, DRD3 antagonist, KB-V1 MDR tox, DRD3 agonist)
CCc1nnc2c(NCc3cccc(OC)c3)nc3ccccc3n12	none (no result: SW480 rereplic, DRD3 antagonist, MCF10A rereplic)
COc1ccc(C(=O)/C=C/C(=O)N(CC(=O)NC2CCCCC2)Cc2cccs2)c(O)c1	KB-3-1 tox inconclusive, SW480 rereplic inconclusive, MCF10A rereplic 18µM, KB-V1 MDR tox inconclusive
Cc1cc(C)c(/C=N/NC(=O)c2nnn(-c3nonc3N)c2CN2CCC(C)CC2)c(C)c1	KB-3-1 tox inconclusive, SW480 rereplic inconclusive, MCF10A rereplic inconclusive, KB-V1 MDR tox inconclusive
COC(=O)c1ccc(C(=O)OC)c(NC(=S)N2CCC(N3CCCCC3)CC2)c1	none
COC(=O)Nc1ccc(S(=O)(=O)N2CCCCC2C(=O)O)cc1 (stereo not drawn)	SW480 rereplic inconclusive
COc1cccc(-c2cc(C(=O)Nc3ccn(Cc4ccc(C)cc4)n3)no2)c1	KB-3-1 tox inconclusive, DRD3 agonist 35!
Cc1cc(NS(=O)(=O)c2ccccc2)c([N+](=O)[O-])cc1C	KB-3-1 tox inconclusive, DRD3 antagonist -52, KB-V1 MDR tox inconclusive
O=C1NC(=O)/C(=C/c2ccc(-c3cc(C(=O)O)ccc3Cl)o2)S1	MCF10A rereplic inconclusive
CN(C)c1cccc(-c2nnc(SCCCC#N)o2)c1	DRD3 antagonist inconclusive, KB-V1 MDR tox 21µM
CC(=O)Oc1ccc2occ(-c3ccccc3)c2c1	none
CCN(C(=O)Cn1nc2c3cc(F)ccc3n(Cc3cccc(C)c3)cc-2c1=O)c1cccc(C)c1	KB-V1 MDR tox inconclusive (no result: SW480 rereplic, DRD3 antagonist, MCF10A rereplic)
NNc1nc(Nc2ccccc2)nc(N2CCCCC2)n1	DRD3 antagonist inconclusive, KB-V1 MDR tox inconclusive
Cc1c(C(=O)NC2CCN(Cc3ccccc3)C2)oc2c(Cl)cccc12 (stereo not drawn)	SW480 rereplic inconclusive, DRD3 antagonist -100.2, MCF10A rereplic 16.4µM
CCOc1cc2[nH]c(=S)n(CC3CCCO3)c(=O)c2cc1OCC (stereo not drawn)	KB-3-1 tox inconclusive, MCF10A rereplic inconclusive, KB-V1 MDR tox 12µM
COc1cc(NC(=O)Nn2cnnc2)cc(OC)c1OC	none
COC(=O)c1cn(NC(=O)Cc2ccc(Cl)cc2)c(=O)c2ccccc12	MCF10A rereplic inconclusive, KB-V1 MDR tox 21µM
Clc1ccc2[nH]c3c(c2c1)CNCC3	DRD3 antagonist -98
Cc1ccc2c(c1)C(=O)N1[C@H]3c4ccccc4OC[C@@H]3[C@H](c3ccccc3)[C@]1(C)C(=O)N2	SW480 rereplic inconclusive, DRD3 antagonist inconclusive, MCF10A rereplic inconclusive, KB-V1 MDR tox inconclusive
O=[N+]([O-])c1cccc(CN2CCN(c3cccc4[nH]ccc34)CC2)c1	DRD3 antagonist -97, KB-V1 MDR tox inconclusive
CCc1ccc(NC(=O)C(CC)n2nnc(C(=O)OC)c2C(=O)OC)cc1 (stereo not drawn)	none (no result: SW480 rereplic, DRD3 antagonist, MCF10A rereplic)
Clc1ccsc1-c1csc(-c2cccnc2)n1	KB-3-1 tox 20.6µM, SW480 rereplic inconclusive, KB-V1 MDR tox inconclusive
CCOC(=O)c1sc(NC(=O)CSc2ccccn2)c(C#N)c1C	MCF10A rereplic 21µM
O=[N+]([O-])c1ccc(C=NNc2ccccc2)cc1	MCF10A rereplic inconclusive
Cc1cc(/C=N/n2cnnc2)c(C)n1-c1ccc(Cl)cc1	none
O=C(c1ccc(Br)o1)N1CCN(C/C=C/c2ccccc2)CC1	DRD3 antagonist -69
C=CCc1ccccc1OCCNCc1ccccc1	DRD3 antagonist -88
Cc1ccc(C)c(NC(=O)CSc2nc(=O)n(Cc3ccccn3)c3c2CCC3)c1	none (no result: SW480 rereplic, DRD3 antagonist, MCF10A rereplic)
O=C1CCCc2cc3c(cc21)CC1(C3)Cc2cc3c(cc2C1)C(=O)CCC3	KB-3-1 tox 6.5µM, SW480 rereplic 5.8µM, MCF10A rereplic 3.3µM
COc1ccc(CN(C)C(C)C(=O)Nc2ccc(S(=O)(=O)N3CCCCC3)cc2)c(OC)c1 (stereo not drawn)	SW480 rereplic inconclusive, MCF10A rereplic 18.4µM
COc1ccc(-n2c(-c3ccccc3)cc3c2CCCC3=O)cc1	KB-3-1 tox inconclusive, MCF10A rereplic inconclusive, KB-V1 MDR tox 12µM
CCn1c(CNc2ccccc2Cl)nnc1SCCN1CCCCC1	DRD3 antagonist -60, KB-V1 MDR tox inconclusive
COc1ccc(-c2cc(-c3ccccc3)c(C#N)c(SCC(=O)O)n2)cc1	SW480 rereplic inconclusive
CN(Cc1cccs1)C(=O)c1cccc(S(=O)(=O)N2CCCCCC2)c1	KB-V1 MDR tox 18µM
Oc1ccc(Br)cc1/C=N/n1c(COc2ccccc2)n[nH]c1=S	KB-3-1 tox inconclusive, MCF10A rereplic inconclusive
Cc1cc(-c2ccc(C(C)C)c(S(=O)(=O)N3CCC(C)CC3)c2)on1	KB-3-1 tox 21µM
O=C(Nc1ccccn1)c1ccc2c(c1)S(=O)(=O)c1ccccc1C2=O	none
COc1ccc(-c2cc([C@H]3[C@H]4C=CC[C@@H](C)[C@@H]4C(=O)N3Cc3ccccc3)ccc2F)cc1	KB-3-1 tox 16µM, MCF10A rereplic inconclusive, KB-V1 MDR tox inconclusive
Cc1ccc(C)c(S(=O)(=O)Nc2ccc(O)c3ccccc23)c1	DRD3 antagonist inconclusive
CCOc1ccc(CN2C(=O)C(=O)c3cccc(C)c32)cc1OC	none (no result: KB-3-1 tox, SW480 rereplic, DRD3 antagonist, MCF10A rereplic, KB-V1 MDR tox)
CCC(=O)N1CCc2cc(S(=O)(=O)NC(CC(C)C)C(=O)NCCc3ccccc3)ccc21 (stereo not drawn)	none (no result: SW480 rereplic, DRD3 antagonist, MCF10A rereplic)
Cc1ccc(C(=O)c2sc3nc4c(cc3c2N)CCC4)cc1	none
N#C/C(=C\c1ccc(OCc2cccc(C(=O)O)c2)cc1)C(=O)NCc1ccco1	none
Fc1ccc2nncc(SCc3ccccc3Cl)c2c1	MCF10A rereplic 18µM
CCN(CC)C(=O)CSc1nc2c(sc(=S)n2-c2ccccc2)c(=O)[nH]1	MCF10A rereplic 0.65µM, KB-V1 MDR tox inconclusive
O=C(CO/N=C1\CCCc2nonc21)Nc1ccc(Br)cc1	DRD3 antagonist -83, KB-V1 MDR tox inconclusive
COc1ccc(Cn2c(CNS(=O)(=O)c3ccc(Cl)s3)nc3cccnc32)cc1	none (no result: KB-3-1 tox, SW480 rereplic, DRD3 antagonist, MCF10A rereplic, KB-V1 MDR tox)
Cc1onc(-c2ccccc2Cl)c1C(=O)OCC(=O)N1CCN(c2ccccc2)CC1	MCF10A rereplic inconclusive, KB-V1 MDR tox 8.2µM
CCOc1ccccc1-c1nc(C(N)=O)c2c(n1)n(-c1ccc3c(c1)OCO3)c(=O)n2C	none (no result: SW480 rereplic, DRD3 antagonist, MCF10A rereplic)
CNc1ccccc1C(C)(C)c1cc(-c2cccc(Br)c2)no1	KB-3-1 tox 23.1µM, MCF10A rereplic 14.6µM
CCOc1ccc(CCNC(=O)c2cc(=O)[nH]c3ccc(S(=O)(=O)N4CCCCC4)cc23)cc1OCC	none (no result: KB-3-1 tox, SW480 rereplic, DRD3 antagonist, MCF10A rereplic, KB-V1 MDR tox)

High-throughput results (PubChem BioAssay)
